A short description of experiment [1]: inhibitors of TNFa-induced NFkB p65 translocation, primary screen, imaging, HUVEC, MLSMR starter and 10KST1 sets (AID 438;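 active = inhibition above 20% together with a positive visual image hit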;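 note: compound added about 3h40 before a 20 min TNFalpha stimulation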;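 for inhibition: signal is the nuclear over cytoplasmic p65 intensity ratio per well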). The following applies: HUVEC TNFa-induced p65 nuclear translocation; cell count: measured here: nuclei count (cytotoxicity indicator), at 2.08 µM; inhibition: at 2 µM, stronger effect = higher value, 0% TNFa-plus-vehicle, 100% no-TNFa wells.
Experiment [2] is described as follows: reduction of polyQ htt aggregates in cells – imaging, exon1htt(103Q)mCFP cells, high-content imaging, primary screen (AID 483;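 active = visual image review flags a hit and inhibition of aggregation exceeds 20%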;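 note: compound exposure lasted 3 days before fixation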;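 for nuclei count: percent of the per-plate median nuclei count of sample wells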). The following applies: exon1htt(103Q)mCFP cell line, aggregate imaging, at 2 µM; inhibition of aggregation: stronger effect = higher value; nuclei count: measured here: cell count, toxicity.
A short description of experiment [3]: endothelial E-selectin expression blockers – imaging, HUVEC, immunofluorescence, MLSMR starter and 10KST1 sets, primary screen (AID 487;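 active = visually confirmed hit in the image check and inhibition above 20%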;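 for inhibition: signal is fraction of cell area covered by stained E-selectin grains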;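 for nuclei count: 100% = median nuclei count of all wells on the same plate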). The following applies: HUVEC TNFalpha-induced E-selectin immunofluorescence imaging, at 2 µM; inhibition: stronger effect = higher value; nuclei count: measured here: cell number, toxicity.
Experiment [4] is described as follows: Primary imaging screen for DUSP6 inhibitors that restore phospho-Erk in transfected HeLa cells, chemical complementation (AID 609;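 active = compounds giving at least 50% inhibition in the cell-based MKP-3 phosphatase rescue imaging test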;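 for inhibition: phospho-Erk level distribution per well compared with pooled transfected vehicle control wells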). The following applies: HeLa MKP-3 transfected, phospho-Erk imaging KS statistic, at 10 µM, cells stimulated with TPA for 15 min.
Experiment [5] deals with Dual specificity protein phosphatase 6 (Homo sapiens) (UniProt Q16828). The description is as above. The note with it: HeLa MKP-3 transfected, phospho-Erk imaging KS statistic; at 10 µM; stronger effect = higher value; cells stimulated with TPA for 15 min.
For experiment [6], the target named is Voltage-gated potassium channel subunit beta-2 (Rattus norvegicus) (UniProt P62483). The experiment can be described thus: inhibitors of rat Kvbeta2 reductase activity – biochemical, NADPH fluorescence, primary screen (AID 622;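 active = fluorescence slope higher than the sample average by over 3 SD, cut at about -0.22 in these data, passing the limit was not always enough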;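 note: slope of raw intensity against log time taken from 70 to 1610 s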). The following applies: recombinant KvBeta, 4-cyanobenzaldehyde reduction, at 10 µM, stronger effect = higher value.
The target is the same in experiment [7]. The experiment can be described thus: enhancers of rat Kvbeta2 NADPH turnover – biochemical, NADPH fluorescence, primary screen (AID 623;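 active = NADPH fluorescence slope more negative than the mean of all samples by about 3 SD, 99.7% confidence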;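 note: fluorescence intensity change per second fitted from 20 to 320 s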). The following applies: Recombinant KvBeta, NADPH fluorescence decrease slope, 10 min; at 10 µM; stronger effect = lower value.
In experiment [8] the target is Alpha-2C adrenergic receptor (Homo sapiens) (UniProt P18825). The experiment can be described thus: compounds altering alpha2C-coupled GIRK flux – cell-based, HEK293 alpha2C/GIRK1/2, thallium flux, primary screen (AID 624;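 active = fluorescence slope after compound addition differing from the mean of all screened samples at 99.7% confidence, in either direction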;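 note: slope of fluorescence ratio to pre-addition baseline per second over 15 to 24 s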). The following applies: thallium flux BTC fluorescence, at 10 µM, actives lie on both sides.
Experiment [9] in a line: inhibitors of larval lipid processing in zebrafish, primary screen, whole organism, PED6 fluorescence, gall bladder and intestine (AID 686;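 active = a full or partial loss of lipid-probe fluorescence in the fish gall bladder, intestine or both, judged by eye; inactive = no fluorescence loss, or compound toxic to the fish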;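 note: larvae 5 to 7 days old with five fish per well; signal comes from phospholipase A2 cleavage of quenched PED6 carried via bile; overnight exposure to compound and PED6 before scoring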). The following applies: Zebrafish larvae PED6 lipid processing, fluorescence scoring; screened at 20 µM (by protocol).
A short description of experiment [10]: loss of swimming-algae plug formation – whole organism, Chlamydomonas reinhardtii, WT vs cilia-less mutant, absorbance, 96-well, primary screen (AID 463189).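 Note: 0% = wild type cc124 cells in DMSO and 100% = ciliumless bld1 mutant cells.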 The note with it: Chlamydomonas reinhardtii gravitaxis, OD600 absorbance, 2 days; at 10 µM; stronger effect = higher value.
The nature of experiment [11]: blockers of RIG-like receptor reporter activation – cell-based, Sendai virus stimulus, luciferase, 10K MLSCN set, TLR/RLR signaling modifier project, primary screen (AID 602276;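 active = inhibition at or above 50% at 10 µM; inactive = inhibition below 50%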;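 note: firefly luciferase from ISG56 promoter only with Renilla not read in this screen; 0% = Sendai virus plus DMSO and 100% = medium plus DMSO without virus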). The following applies: HEK293 RL24 IRF3 luciferase reporter, at 10 µM, stronger effect = higher value. For orientation: Reporter assays use an easily measured gene product as a stand-in for the process of interest.

The nature of experiment [12]: TLR3 IRF3 reporter activation blockers – cell-based, poly I:C stimulus, luciferase, 10K MLSCN set, primary screen (AID 602277;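 active = inhibition of the reporter signal at or above 50%; inactive = inhibition below 50%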). The note with it: HEK293-TLR3 RL24 IRF3 luciferase reporter, at 10 µM, stronger effect = higher value.
The mark [13] stands for this setting: measured here: cell density z-score.
Where [14] appears, read: measured here: nuclear c-Myc green intensity z-score.
[15] abbreviates: measured here: nuclear pErk red intensity z-score, stronger effect = higher value.

The structures appear in SMILES notation. Calls of active or inactive are those of the source.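 Rule for the calls, unless noted: active = inhibition at or above 50% relative to wild type and mutant plate controls; inactive = inhibition below 50%.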

Dual specificity protein phosphatase 6 (Homo sapiens), sequence (Q16828 whole entry, looked up): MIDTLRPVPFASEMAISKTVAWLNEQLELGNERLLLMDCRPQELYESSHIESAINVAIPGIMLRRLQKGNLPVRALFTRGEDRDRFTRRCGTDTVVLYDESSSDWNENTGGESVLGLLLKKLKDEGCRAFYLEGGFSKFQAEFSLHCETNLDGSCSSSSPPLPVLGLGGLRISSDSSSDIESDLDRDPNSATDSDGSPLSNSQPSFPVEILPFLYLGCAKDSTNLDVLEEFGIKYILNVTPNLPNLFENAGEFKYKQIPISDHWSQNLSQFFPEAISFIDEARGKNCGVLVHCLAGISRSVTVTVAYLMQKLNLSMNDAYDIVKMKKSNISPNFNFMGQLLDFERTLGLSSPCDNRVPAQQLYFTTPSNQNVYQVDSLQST
Alpha-2C adrenergic receptor (Homo sapiens), sequence (P18825 whole entry, looked up): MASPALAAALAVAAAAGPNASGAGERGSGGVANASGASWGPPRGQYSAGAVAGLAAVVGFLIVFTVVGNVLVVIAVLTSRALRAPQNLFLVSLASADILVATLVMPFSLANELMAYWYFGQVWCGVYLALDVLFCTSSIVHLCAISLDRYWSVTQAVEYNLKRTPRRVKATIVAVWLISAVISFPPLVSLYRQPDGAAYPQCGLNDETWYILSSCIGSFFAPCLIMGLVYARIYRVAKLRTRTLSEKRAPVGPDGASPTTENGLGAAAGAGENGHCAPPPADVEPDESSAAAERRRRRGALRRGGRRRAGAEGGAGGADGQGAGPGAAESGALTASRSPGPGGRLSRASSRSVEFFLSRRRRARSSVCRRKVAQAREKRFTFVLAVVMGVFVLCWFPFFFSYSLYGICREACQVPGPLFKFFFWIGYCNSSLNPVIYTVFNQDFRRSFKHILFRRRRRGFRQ
Voltage-gated potassium channel subunit beta-2 (Rattus norvegicus), sequence (P62483 whole entry, looked up): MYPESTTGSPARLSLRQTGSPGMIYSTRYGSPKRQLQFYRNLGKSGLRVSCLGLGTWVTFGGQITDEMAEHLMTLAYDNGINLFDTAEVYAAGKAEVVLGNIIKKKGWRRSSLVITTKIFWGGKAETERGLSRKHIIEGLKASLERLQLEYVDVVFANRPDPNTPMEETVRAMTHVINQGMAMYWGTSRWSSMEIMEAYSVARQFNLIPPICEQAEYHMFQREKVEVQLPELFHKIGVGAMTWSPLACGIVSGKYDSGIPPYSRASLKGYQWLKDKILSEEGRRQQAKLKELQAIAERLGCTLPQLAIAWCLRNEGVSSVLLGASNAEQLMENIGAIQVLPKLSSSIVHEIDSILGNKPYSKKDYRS

As a reminder, the inhibition is the drop in the measured response relative to a control, in per cent. As for `CC(C)Sc1nc(N2CCCC2)c2c(c1C#N)CC(C)(C)OC2`, in experiment [1], the cell count was 547. Also, the inhibition in [1] was -6.2% (inactive); in experiment [3], -59.4% (inactive); in experiment [5] it was 24.4% (inactive); in [10] it was 48.4% (inactive); in [11], 14% (inactive); in [12], 18.1% (inactive). In addition, in experiment [2], the inhibition of aggregation was 15.4% (inactive). The nuclei count in [2] stood at 73.8%; in experiment [3], 126%. Further, the results for the z-score in experiment [4] (setting [13]), in experiment [4] (setting [14]) and in [4] (setting [15]) were 1.33, -1.33 and -0.539, respectively. In addition, the fluorescence slope in experiment [6] is -0.386 (inactive). Further, the NADPH fluorescence slope in [7] was 4.7e-06 (inactive). Besides, the slope in experiment [8] is 0.00612 (inactive). The compound was called inactive in experiment [9].

`CCOC(=O)CSC1=C(C#N)C(=O)NC2(CCCCC2)S1`: the cell count in experiment [1] was found to be 580. In addition, the inhibition in [1] was -10.9% (inactive); in [3] it was -43.8% (inactive); in experiment [5], -7.86% (inactive); in experiment [10], -1.64% (inactive); in experiment [11], 8.53% (inactive); in experiment [12], 100% (active). The inhibition of aggregation in experiment [2] was -5.9% (inactive). The nuclei count is 108% in [2] and 131% in experiment [3]. Besides, the results for the z-score in [4] (setting [13]), in [4] (setting [14]) and in [4] (setting [15]) were -1.03, 0.989 and 0.0798, respectively. In addition, the fluorescence slope in experiment [6] was -0.497 (inactive). The NADPH fluorescence slope in experiment [7] was -4.9e-05 (inactive). Moreover, the slope in experiment [8] is 0.00597 (inactive). In addition, the compound was classed as inactive in experiment [9].

For the compound `Cn1c(=O)c2c3c(sc2n2c(SCC(=O)c4ccc(Cl)cc4)nnc12)COC(C)(C)C3`, the cell count in experiment [1] was 673. The inhibition was -9.1% (inactive) in experiment [1]; 2.7% (inactive) in experiment [3]; -3.98% (inactive) in experiment [5]; 0.223% (inactive) in experiment [10]; 6.06% (inactive) in experiment [11]; 10.6% (inactive) in experiment [12]. Also, the inhibition of aggregation in [2] was -12.3% (inactive). Moreover, the nuclei count in experiment [2] was found to be 105%; in [3] it was 143%. Besides, the z-score was -0.121 in [4] (setting [13]), 0.129 in experiment [4] (setting [14]) and -1.03 in experiment [4] (setting [15]). The fluorescence slope in [6] was -0.53 (inactive). In experiment [7], the NADPH fluorescence slope was -1.3e-05 (inactive). Besides, the slope in [8] is 0.00419 (inactive). For the same compound, in [9], the call was inactive.

For the compound `CCOc1nc(-c2ccncc2)nc2ccccc12`, in experiment [1], the cell count is 416. Further, the inhibition was 5.6% (inactive) in [1]; -66.1% (inactive) in experiment [3]; 4.25% (inactive) in experiment [5]; 39.6% (inactive) in experiment [10]; 13.1% (inactive) in experiment [11]; 16.5% (inactive) in [12]. Moreover, the inhibition of aggregation in [2] is -55% (inactive). In addition, the nuclei count in [2] turned out to be 13.3%; in experiment [3] it was 116%. Besides, the z-score is -2.21 in [4] (setting [13]), -0.624 in [4] (setting [14]) and 0.47 in experiment [4] (setting [15]). Moreover, in experiment [6], the fluorescence slope was -0.322 (inactive). In experiment [7], the NADPH fluorescence slope was 3e-05 (inactive). Further, in experiment [8], the slope is 0.00435 (inactive). Besides, the call in experiment [9] was inactive.

Take `CC(=O)NS(=O)(=O)c1ccc(N)cc1`: in [1], the cell count stood at 651. The inhibition in experiment [1] was 7.7% (inactive); in experiment [3], -106% (inactive); in [5], 14.6% (inactive); in experiment [10], 46.5% (inactive); in experiment [11], 11.7% (inactive); in experiment [12], 26.8% (inactive). Besides, the inhibition of aggregation in experiment [2] was 12.5% (inactive). Moreover, the nuclei count was 97.6% in experiment [2] and 120% in experiment [3]. Moreover, the z-score is -1.23 in experiment [4] (setting [13]), 1.33 in experiment [4] (setting [14]) and -0.291 in [4] (setting [15]). Moreover, the fluorescence slope in experiment [6] is -0.508 (inactive). Moreover, in experiment [7], the NADPH fluorescence slope is -4.5e-05 (inactive). For the same compound, the slope in experiment [8] is 0.00641 (inactive). The outcome in experiment [9] was inactive.

As for `Cc1cc(-c2ccccc2)nnc1NCCN1CCOCC1`, the cell count in [1] worked out at 674. For the same compound, the inhibition in experiment [1] is 5.8% (inactive); in experiment [3], -64.4% (inactive); in experiment [5], 25.7% (inactive); in experiment [10], 15.7% (inactive); in [11], 13.3% (inactive); in experiment [12], 33.7% (inactive). For the same compound, in experiment [2], the inhibition of aggregation is -29.4% (inactive). The nuclei count in [2] stood at 99.9%; in experiment [3], 119%. Also, the z-score is 0.561 in experiment [4] (setting [13]), 0.88 in experiment [4] (setting [14]) and 0.22 in [4] (setting [15]). Moreover, the fluorescence slope in experiment [6] was -0.472 (inactive). In addition, the NADPH fluorescence slope in experiment [7] was -2e-05 (inactive). Moreover, in [8], the slope was 0.00515 (inactive). Moreover, the call in [9] was inactive.
